In PubChem BioAssay AID624331 (National Center for Advancing Translational Sciences (NCATS), 2012) one finds Potency data, which are given here for 54 compounds.

A short description of the experiment: qHTS assay for re-activators of p53 using a Luc reporter: Hit Validation with no p53 Expressed. Put shortly: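 Without p53 expression, cells (1000/well, Opti-MEM + 10% FBS) were exposed 24 h at 37 deg C to compounds in a 1:5 series from 10 mM stock (top 46.1 µM in well). Luminescent signal read 10 min after Amplite addition; actives flag unspecific activation.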
In general terms: Quantitative high-throughput screening tests each substance at several concentrations.

Records with an inconclusive call do not appear. A call without a number means that no potency is given here. Active and inactive are the calls of the source. The call rests on the fitted dose curve; in most records, active means well fitted activation curve with a large enough effect; inconclusive means small, poorly fitted or top-dose-only effect; inactive means no such curve, though single readings can be large or run the other way.
Potency means the concentration at half of the fitted maximal effect.

Take `O=C(/C=C/Nc1ccc(F)cc1F)c1cccs1`: the Potency result is “inactive”.
To `COC(=O)C1=C(C(=O)c2ccccc2)C(c2ccc(OC)c(OC)c2)Nc2nnnn21` (centres undefined) belongs “inactive”; to `COC(=O)CCC(=O)COc1ccccc1C#N`, “inactive”; to `O=C(NC1CCCCC1)c1ccc(-c2ccccc2F)o1`, “inactive”.
As for `CC(C)OC(=O)CCCCCN1C(=O)CSC1=S`, the Potency entry was “inactive”.
To `Cc1ccc(OCC(=O)c2cc(C)n(C3CC3)c2C)c([N+](=O)[O-])n1` belongs “inactive”; to `Cc1ccc(S(=O)(=O)NCC(=O)N2CCc3ccccc3C2)cc1`, “inactive”.
As for `Cc1nc(NC(=O)C2CC3CCCC(C2)C3=O)sc1C` (centres undefined), the Potency result is “inactive”.
As for `Cc1cc(=O)[nH]c(N/N=C/c2ccccn2)n1`, the entry is “inactive”; as for `CCOC(=O)C1CCN(S(=O)(=O)Cc2ccccc2)C1=O` (centres undefined), “inactive”.
To `Cn1c(C(=O)Nc2ccc3c(c2)OCCO3)cc2sccc21` belongs 1160 nM (active).
As for `CN(C)c1ccc(/C=N/N=C/c2ccccc2O)cc1`, the entry is “inactive”; as for `Cc1cc(CC(C)C)n(-c2nc3ccccc3c(=O)n2OCC(N)=O)n1`, “inactive”; as for `COC(=O)CSc1nc2cc(OC)ccc2cc1C#N`, “inactive”.
As for `CC(C)N1CCc2c(sc(NC(=S)NC(=O)c3ccccc3)c2C#N)C1`, the Potency entry is “inactive”.
To `CC(C)c1ccc(NC(=S)NN2CCOCC2)cc1` belongs “inactive”; to `CCOC(=O)NC1(Nc2ccc(C)cc2)Oc2ccccc2O1`, “inactive”; to `CC1CCN(C2=C(NS(=O)(=O)c3ccc(Br)cc3)C(=O)c3ccccc3C2=O)CC1`, “inactive”.
Turning to `CCN(CC)c1ccc(NC(=O)CN2CCN(CC(=O)Nc3ccccc3F)CC2)cc1`, the Potency entry was “inactive”.
To `C/C(=N\NC(=O)c1ccccc1)c1ccc(NC(=O)c2cccs2)cc1` belongs “inactive”; to `O=C(CCCN1C(=O)/C(=C/c2ccco2)SC1=S)Nc1ccccc1`, “inactive”; to `c1ccc(Oc2cc(-n3cncn3)ncn2)cc1`, “inactive”.
As for `COC(=O)c1nn(-c2ccc(-c3ccccc3)cc2)cc1O`, the Potency result was “inactive”.
As to `O=C(Nc1ccc(-c2nc3cc(Cl)ccc3c(=O)o2)cc1)c1ccco1`, the Potency entry is “inactive”.
Consider `COCCNc1nc2sc3c(c2c(=O)n1Cc1ccco1)CCCCC3`, for which the Potency result was “inactive”.
As for `N#CCc1nc(CSc2nc3ccccc3s2)cs1`, the entry is “inactive”; as for `Cc1ccc(NC(=O)NC(=O)CN2CCC(C(N)=O)CC2)c(C)c1`, “inactive”.
As for `CC(C)C(=O)Nc1ccc(-c2nc3cccnc3o2)cc1`, the entry is “inactive”; as for `CCOC(=O)c1ccc(N2Cc3ccccc3C2=NC(=O)c2cccs2)cc1`, “inactive”; as for `O=C(CSCC(=O)Nc1cccc([N+](=O)[O-])c1)Nc1ccccc1`, “inactive”.
Regarding `NNC(=O)c1cccc(COc2ccc(Br)cc2)c1`, the Potency result is “inactive”.
To `CCOC(=O)c1ccc2ncc(C(=O)OCC)c(NCc3ccco3)c2c1` belongs “inactive”; to `CC1=CN2C(=N)/C(=C/c3ccc(C)o3)C(=O)N=C2S1`, “inactive”.
As for `CCOc1ccc(/C=N/NC(=O)CN2CCSCC2)cc1`, the entry is “inactive”; as for `Clc1ccc(C2=NNC(=NCC3CCCO3)SC2)cc1` (centres undefined), “inactive”.
As for `CCc1nnc(NC(=O)CCC(=O)Nc2ccccc2)s1`, the entry is “inactive”; as for `CCOc1ccc2c(c1)C(=NNC(=O)c1ccncc1)c1cc(OCC)ccc1-2`, “inactive”.
Regarding `CCOC(=O)c1c(NC(=O)C2COc3ccccc3O2)sc2c1CCN(Cc1ccccc1)C2` (centres undefined), the Potency result is “inactive”.
For the compound `Cc1ccc(C(=O)NC2CC2)cc1S(=O)(=O)N1CCOCC1`, the Potency entry was “inactive”.
To `COc1ccc2oc(C(=O)OCC(=O)NCCN3C(=O)CSC3=O)c(C)c2c1` belongs “inactive”.
To `COc1ccc(C(=O)O/N=C(\N)c2ccccc2)c(OC)c1` belongs 1160 nM (active); to `Nc1ccc(-c2cnc(-c3ccc(N)cc3)nc2)cc1`, “inactive”.
To `Cc1cc(Br)c(S(=O)(=O)NCCN2CCOCC2)cc1C` belongs “inactive”.
On to `c1ccc(-c2cn3c(n2)SCC3)cc1`, for which the Potency entry was “inactive”.
`O=[N+]([O-])c1ccc(Cl)cc1Sc1nc2ccccc2o1`: the Potency result is “inactive”.
To `Cc1sc(NC(=O)c2ccc(Cl)s2)c(C(N)=O)c1C` belongs “inactive”.
Turning to `COc1ccc(NC(=O)/C(=C\c2ccc3c(c2)OCO3)NC(C)=O)cc1`, the Potency result is “inactive”.
To `N#CC(Cc1ccccc1)(Cc1ccccc1)C(=O)NN` belongs 29100 nM (active).
As for `CN1CCc2c(sc(NC(=O)C3COc4ccccc4O3)c2C(N)=O)C1` (centres undefined), the entry is “inactive”; as for `O=C(CSc1nnc(-c2ccc(O)cc2)o1)N1CCOCC1`, “inactive”; as for `O=C(/C=C/c1cccs1)Nc1ccc(Br)cn1`, “inactive”.
As for `CCOc1ccc2c(c1)C(C)=CC(C)(C)N2S(=O)(=O)c1ccc(NC(C)=O)cc1`, the entry is “inactive”.
Regarding `CC(C)(C)Nc1ncnc2c1cnn2-c1ccccc1`, the Potency result is “inactive”.
As for `Cc1cc(C(=O)Nc2ccc(Br)cn2)sc1C`, the entry is “inactive”.
